A short description of assay [1]: optical density shifts of acrAB sulA E. coli – strain DRC41, OD650, 48 h, E. coli filamentation inducer project, primary screen (AID 1152).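 Further: E. coli MC1000 strain DRC41 lacking acrAB efflux pump and sulA.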 The settings on record: higher = more signal, called active from +8 up or from −8 down.
Assay [2] can be described thus: probe aLefty1 binding on compound microarray – biochemical, small-molecule microarray, 635/667 nm fluorescence, primary screen (AID 1153).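 Further: score merges spot fluorescence with signal-to-noise ratio from the scanned slide images.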 The settings on record: higher = more signal.
Assay [3] can be described thus: plasmodial surface anion channel blockers, osmotic lysis – cell-based, P. falciparum Indochina, OD700, 1 h, primary screen (AID 1154). As to conditions: P. falciparum Indochina infected RBC osmotic lysis, higher = more signal, called active from +8 up or from −8 down.
Assay [4] in a line: plasmodial surface anion channel blockers, osmotic lysis – cell-based, P. falciparum Indochina, OD700, 2 h, primary screen (AID 1155).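 Further: lysis reports solute entry through the parasite surface anion channel PSAC.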 The settings on record: P. falciparum Indochina infected erythrocytes, higher = more signal, called active from +8 up or from −8 down.
The nature of assay [5]: changes in parasitized red cell lysis, either direction – P. falciparum Indochina, OD700, 3 h, PSAC antagonist project, primary screen (AID 1156). As to conditions: P. falciparum-infected erythrocytes, osmotic lysis, higher = more signal, called active from +8 up or from −8 down.
The nature of assay [6]: plasmodial surface anion channel blockers, osmotic lysis – cell-based, P. falciparum Indochina, OD700, 18 h, primary screen (AID 1157). As to conditions: P. falciparum Indochina infected erythrocytes, osmotic lysis OD700, 18 h; higher = more signal, called active from +8 up or from −8 down.
Assay [7] is described as follows: S6 kinase pathway phospho-S6 level changes – cell-based, A549, cytoblot, luminescence, serum-stimulated, primary screen (AID 1158).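 Further: serum-stimulated A549 lung adenocarcinoma cells; signal is phosphorylated S6 detected by cytoblot immunostaining with HRP secondary.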 The settings on record: 5 h, higher = more signal.
The target of assay [8] is NADPH oxidase 2 (Homo sapiens) (UniProt P04839). In words: compounds shifting NOX2 Amplex Red fluorescence – cell-based, HEK293-NOX2, PMA-stimulated, NOX inhibitor project, primary screen (AID 1159). Further: test concentration not given here. The settings on record: 45 min, higher = more signal, called active from +8 up or from −8 down.
NADPH oxidase 2 (Homo sapiens), sequence (P04839 whole entry, looked up): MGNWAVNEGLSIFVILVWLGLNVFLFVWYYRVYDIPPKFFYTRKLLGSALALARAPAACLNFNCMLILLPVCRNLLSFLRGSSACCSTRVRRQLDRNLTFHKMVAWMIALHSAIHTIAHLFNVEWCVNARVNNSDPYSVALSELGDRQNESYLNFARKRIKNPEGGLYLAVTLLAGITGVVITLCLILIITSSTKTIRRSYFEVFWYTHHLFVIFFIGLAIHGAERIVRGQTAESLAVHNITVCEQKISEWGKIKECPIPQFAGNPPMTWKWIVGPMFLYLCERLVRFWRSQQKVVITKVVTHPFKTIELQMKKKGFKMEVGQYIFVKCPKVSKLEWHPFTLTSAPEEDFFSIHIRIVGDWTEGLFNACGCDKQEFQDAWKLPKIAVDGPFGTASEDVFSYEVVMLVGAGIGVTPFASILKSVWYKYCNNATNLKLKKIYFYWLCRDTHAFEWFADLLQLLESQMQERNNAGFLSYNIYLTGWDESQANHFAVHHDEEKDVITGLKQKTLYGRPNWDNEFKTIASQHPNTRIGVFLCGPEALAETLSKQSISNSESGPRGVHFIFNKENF
In assay [9] the target is NADPH oxidase 4 (Homo sapiens) (UniProt Q9NPH5). The assay is described as follows: compounds shifting NOX4 Amplex Red fluorescence – cell-based, HEK293-NOX4, tetracycline-induced, NOX inhibitor project, primary screen (AID 1160). As to conditions: HEK293-NOX4, Amplex Red H2O2 fluorescence, 45 min; higher = more signal, called active from +8 up or from −8 down.
NADPH oxidase 4 (Homo sapiens), sequence (Q9NPH5 whole entry, looked up): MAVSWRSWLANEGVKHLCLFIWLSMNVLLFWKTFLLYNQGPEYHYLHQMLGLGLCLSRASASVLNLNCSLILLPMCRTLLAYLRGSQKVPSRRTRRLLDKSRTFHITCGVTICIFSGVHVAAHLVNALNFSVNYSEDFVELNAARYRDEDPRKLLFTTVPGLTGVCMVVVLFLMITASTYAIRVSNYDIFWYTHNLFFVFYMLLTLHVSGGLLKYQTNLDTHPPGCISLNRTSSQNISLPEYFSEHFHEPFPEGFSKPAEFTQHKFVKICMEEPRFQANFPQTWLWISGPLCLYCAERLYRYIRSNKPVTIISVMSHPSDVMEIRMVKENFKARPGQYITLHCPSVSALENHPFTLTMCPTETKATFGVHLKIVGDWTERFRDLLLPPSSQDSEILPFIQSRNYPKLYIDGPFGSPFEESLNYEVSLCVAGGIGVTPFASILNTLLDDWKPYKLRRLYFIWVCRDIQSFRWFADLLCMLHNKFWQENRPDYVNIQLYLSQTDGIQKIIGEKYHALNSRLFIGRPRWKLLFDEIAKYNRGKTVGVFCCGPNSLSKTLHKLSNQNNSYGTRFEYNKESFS
In assay [10] the target is NADPH oxidase 5 (Homo sapiens) (UniProt Q96PH1). The assay is described as follows: compounds shifting NOX5 Amplex Red fluorescence – cell-based, HEK293-NOX5, NOX inhibitor project, primary screen (AID 1161). The settings on record: HEK293-NOX5, ionomycin, 45 min, higher = more signal.
NADPH oxidase 5 (Homo sapiens), sequence (Q96PH1 whole entry, looked up): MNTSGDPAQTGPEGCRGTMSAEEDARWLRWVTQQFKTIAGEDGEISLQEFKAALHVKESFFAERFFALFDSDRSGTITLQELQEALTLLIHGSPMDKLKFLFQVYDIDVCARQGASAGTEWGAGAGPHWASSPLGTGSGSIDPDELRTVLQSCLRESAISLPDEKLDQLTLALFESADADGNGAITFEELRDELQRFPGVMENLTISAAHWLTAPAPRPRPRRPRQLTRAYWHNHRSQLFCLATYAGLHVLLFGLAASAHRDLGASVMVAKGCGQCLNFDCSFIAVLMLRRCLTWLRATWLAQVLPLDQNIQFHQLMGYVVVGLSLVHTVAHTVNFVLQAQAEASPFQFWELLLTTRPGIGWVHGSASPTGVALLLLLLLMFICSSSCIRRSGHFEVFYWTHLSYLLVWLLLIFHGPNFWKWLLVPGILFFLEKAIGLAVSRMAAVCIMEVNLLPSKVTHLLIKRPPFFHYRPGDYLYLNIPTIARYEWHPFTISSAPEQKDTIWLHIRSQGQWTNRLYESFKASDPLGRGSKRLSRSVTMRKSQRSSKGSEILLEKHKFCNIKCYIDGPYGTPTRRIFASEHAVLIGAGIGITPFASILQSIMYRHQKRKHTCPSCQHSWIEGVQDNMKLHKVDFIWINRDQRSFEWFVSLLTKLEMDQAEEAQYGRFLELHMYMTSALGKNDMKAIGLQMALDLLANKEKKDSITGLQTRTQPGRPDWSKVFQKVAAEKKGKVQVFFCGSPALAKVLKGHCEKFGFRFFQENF
A short description of assay [11]: compound effects on lung adenocarcinoma cell viability – A549, calcein-AM fluorescence, 48 h, basal, profiling panel (AID 1162). Further: test concentration not given here. The settings on record: higher = more signal.
The nature of assay [12]: compound effects on differentiated 3T3-L1 adipocyte viability – cell-based, 3T3-L1 adipocytes, calcein-AM fluorescence, 48 h, basal, profiling panel (AID 1163). Further: test concentration not given here. The settings on record: 3T3-L1 adipocytes viability, higher = more signal.
Assay [13] can be described thus: compound effects on hepatocellular carcinoma cell viability – HepG2, calcein-AM fluorescence, 48 h, basal, profiling panel (AID 1164). Further: test concentration not given here. As to conditions: higher = more signal.
A short description of assay [14]: compound effects on multiple myeloma cell viability – MM1S, calcein-AM fluorescence, 48 h, basal, profiling panel (AID 1165).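 Further: viability of MM1S multiple myeloma cells under basal unstimulated conditions; test concentration not given here.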 The settings on record: higher = more signal.
The nature of assay [15]: calcein-AM signal in unstimulated myeloma cells – cell-based, calcein-AM fluorescence, 48 h, PK04 Diversity Set, profiling panel (AID 1166).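 Further: cells grown under basal conditions without added stimulus; test concentration not given here.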 The settings on record: RPMI8226 myeloma viability, higher = more signal.
Assay [16] can be described thus: JC-1 mitochondrial signal, unstimulated HepG2 cells – cell-based, JC-1 fluorescence, 24 h, 100 nL compound, profiling panel (AID 1167). Further: test concentration not given here. The settings on record: HepG2 mitochondrial potential, higher = more signal.
A short description of assay [17]: JC-1 mitochondrial signal, unstimulated adipocytes – cell-based, JC-1 fluorescence, 3T3-L1 adipocytes, 24 h, 100 nL compound, profiling panel (AID 1168). Further: test concentration not given here. The settings on record: JC-1 mitochondrial fluorescence, higher = more signal, called active from +8 up or from −8 down.
Assay [18] can be described thus: JC-1 mitochondrial signal, unstimulated myeloma cells – cell-based, JC-1 fluorescence, RPMI8226, 24 h, 100 nL compound, profiling panel (AID 1169). Further: test concentration not given here. As to conditions: JC-1 mitochondrial potential fluorescence, higher = more signal.
Assay [19] in a line: JC-1 mitochondrial signal, unstimulated MM1S myeloma – cell-based, JC-1 fluorescence, 24 h, 100 nL compound, profiling panel (AID 1170). Further: test concentration not given here. As to conditions: MM1S mitochondrial potential, higher = more signal.
Assay [20] can be described thus: resazurin metabolic signal in A549 cells – cell-based, resazurin fluorescence, 24 h, PK04 Diversity Set, profiling panel (AID 1171). Further: test concentration not given here. As to conditions: A549 viability, higher = more signal, called active from +8 up or from −8 down. (The colour change of resazurin is a common sign of viable cells or microbes.)

Activity calls are given as the source filed them.

With `CO[C@@H]1C=CCC(=O)N[C@@H](C)C(=O)OC[C@@H](OC)[C@H](C)CCCC(=O)OC[C@H]1C`, the z-score in assay [1] was 0.0058 (inactive); in assay [3] it was -1.15 (inactive); in assay [4], -1.22 (inactive); in assay [5], -0.683 (inactive); in assay [6], -2.43 (inactive); in [7], -0.417. Moreover, the z-score in assay [8] is 0.57 (inactive); in assay [9] it was 0.957 (inactive); in assay [10], 0.645; in [11], 0.942; in [12] it was -0.226; in assay [13], -0.0306. For the same compound, the z-score in assay [14] was 0.188; in assay [15] it was -0.0539; in assay [16], -0.0819; in [17] it was 0.225 (inactive); in assay [18] it was 0.236; in assay [19], -0.392. Moreover, the z-score in [20] was 0.471 (inactive). In assay [2], this compound came in with a composite z-score of 0.0816.
For the compound `COC(=O)CC=C[C@@H](C)[C@@H](C=NOC[C@@H](O)[C@H]1O[C@@H]2OC(C)(C)O[C@@H]2[C@H]1O)NS(=O)(=O)c1ccc(C)cc1`, the z-score was 0.463 (inactive) in [1]; -0.0598 (inactive) in assay [3]; 0.0216 (inactive) in [4]; -0.268 (inactive) in [5]; 0.0967 (inactive) in assay [6]; -0.979 in assay [7]. Also, the z-score in assay [8] was 0.214 (inactive); in assay [9], 0.171 (inactive); in [10] it was 0.829; in [11], -0.234; in [12], 0.531; in [13], 0.104. For the same compound, the z-score in assay [14] was -1.57; in [15], -0.34; in assay [16], 0.153; in [17] it was 0.158 (inactive); in assay [18], -0.15; in [19] it was -0.488. In assay [20], the z-score is -0.854 (inactive). The compound further showed a composite z-score in [2] of 0.165.
Regarding `Cc1cc2c(nc1C)CCCN2CC(O)CN1CCCc2nc(C)c(C)cc21`, the z-score in assay [1] is -0.171 (inactive); in [3], -0.274 (inactive); in assay [4], 0.185 (inactive); in assay [5], 0.249 (inactive); in assay [6], -0.0697 (inactive); in [7], -0.669. For the same compound, the z-score in assay [8] is 0.803 (inactive); in assay [9] it was 0.628 (inactive); in assay [10], -0.575; in [11], -0.254; in assay [12] it was -0.0412; in [13] it was -0.949. For the same compound, the z-score in assay [14] was -0.0227; in assay [15], 0.391; in assay [16], 0.00162; in [17], -0.414 (inactive); in [18] it was -0.108; in [19], 0.382. Moreover, the z-score in [20] is 0.189 (inactive). In assay [2], the composite z-score worked out at 0.547.
With `COc1ccc(O[C@H]2C=C[C@@H](c3ccccc3)O[C@@H]2CON=CC[C@@H]2C=C[C@H](OC(C)=O)[C@@H](COC(C)=O)O2)cc1`, the z-score in assay [1] is -0.259 (inactive); in [3] it was 8.95 (active); in [4], 1.95 (inactive); in [5], 1.07 (inactive); in [6] it was 0.662 (inactive); in assay [7], -0.981. Also, the z-score is -0.279 (inactive) in assay [8]; -2.22 (inactive) in assay [9]; -1.01 in assay [10]; 0.0639 in assay [11]; -0.0129 in assay [12]; -0.555 in assay [13]. The z-score in assay [14] is 0.306; in assay [15], -1.17; in assay [16], -1.33; in assay [17] it was -0.112 (inactive); in [18] it was -0.0648; in assay [19] it was 0.491. For the same compound, the z-score in [20] was -0.247 (inactive). This compound also gave a composite z-score in assay [2] of -0.0054.
Turning to `CC(C)(C)N1C(=O)[C@H]2[C@H]3[C@H](O)[C@H](O)CC(=O)[C@@H]3CC[C@H]2C1=O`, the z-score in [1] was -0.767 (inactive); in [3], 0.126 (inactive); in assay [4], 0.0976 (inactive); in assay [5], -1.24 (inactive); in assay [6], -0.0131 (inactive); in assay [7], 0.413. Also, the z-score in assay [8] was -3.23 (inactive); in assay [9], 0.0825 (inactive); in [10], 0.309; in assay [11], -0.743; in assay [12] it was 0.436; in [13] it was 0.178. In addition, the z-score in assay [14] is -0.102; in assay [15], -0.052; in [16] it was -0.323; in assay [17], -0.715 (inactive); in assay [18], 0.967; in assay [19] it was 0.419. Also, in assay [20], the z-score is 0.756 (inactive). For the same compound, the composite z-score in assay [2] was -0.147.
